High-throughput results from PubChem BioAssay.
LmPK inh – qHTS Assay for Inhibitors of Leishmania Mexicana Pyruvate Kinase (LmPK). Q27686. purified LmPK, Kinase-Glo ATP luminescence, 1 h. Potency, µM (titrated, usually from 57.5 µM), for inactives: top-dose activity change, negative = inhibition, usual class: inhibitors. 0.37% of 290,000 active
Target sequence (Q27686 whole entry, looked up): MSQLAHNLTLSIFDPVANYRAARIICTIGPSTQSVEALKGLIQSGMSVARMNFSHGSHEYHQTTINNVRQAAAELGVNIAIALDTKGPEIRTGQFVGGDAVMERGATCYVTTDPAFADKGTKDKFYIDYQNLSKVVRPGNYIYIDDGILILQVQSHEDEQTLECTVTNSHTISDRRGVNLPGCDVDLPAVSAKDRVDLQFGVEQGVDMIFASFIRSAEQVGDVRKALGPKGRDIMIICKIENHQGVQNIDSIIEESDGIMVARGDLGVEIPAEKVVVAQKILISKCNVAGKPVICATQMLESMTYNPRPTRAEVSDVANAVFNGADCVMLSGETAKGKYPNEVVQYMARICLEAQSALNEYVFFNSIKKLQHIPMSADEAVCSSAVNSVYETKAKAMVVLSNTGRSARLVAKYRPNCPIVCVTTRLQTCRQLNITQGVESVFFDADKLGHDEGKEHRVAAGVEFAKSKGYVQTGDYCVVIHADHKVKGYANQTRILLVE
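0.1 nM LmPK, 0.5 mM PEP, 0.1 mM ADP; 50 mM imidazole pH 7.2, 7 mM MgCl2, 50 mM KCl; 1 h RT. Kinase-Glo luminescence readout, normalized to no-enzyme (full inhibition) and uninhibited wells.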
AMA1 RON2 block – qHTS for Inhibitors of AMA1-RON; Towards Development of Antimalarial Drug Lead: Primary Screen | Plasmodium falciparum AMA1 (3D7) - RON2 peptide interaction | AlphaScreen AMA1-biotinylated RON2 peptide binding | Potency, µM (titrated, usually from 58.2 µM), for the others: at the highest dose activity change, negative = inhibition, hits mostly inhibitors | 0.2% of 360,000 active;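 further: 0% = vehicle wells and -100% = peptide control; nearly all actives have a fitted effect of over 45% in size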
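AMA1 (3D7) with his tag at 25 nM final met compounds first, then biotinylated RON2 peptide at 25 nM; detection used donor plus acceptor beads, 10 µg/mL apiece, read by AlphaScreen after 30 min at room temperature.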
VACV mCherry inh – qHTS for Stage-Specific Inhibitors of Vaccinia Orthopoxvirus: mCherry Reporter Primary qHTS; Vaccinia virus mCherry reporter infection, fluorescence; 0.63% of 310,000 active; AID 720579, 2013; Potency, µM (top dose mostly 36.5 µM), without a hit: top-dose activity change, negative = inhibition, actives largely listed as inhibitors; calls by dose curve; tested in A549 cells; further: nearly all actives have a fitted effect of over 35% in size
RE007 growth inh – qHTS Assay for Inhibitors of the HIV-1 protein Vpr. S. pombe RE007 Vpr strain, BacTiter-Glo ATP luminescence, 24 h. Potency, µM (top dose mostly 92.2 µM), without a hit: top-dose activity change, negative = less growth, hits mostly inhibitors. 0.21% of 360,000 active. AID 651644, 2012; active means well fitted falling curve with a large enough effect; inconclusive means small, poorly fitted or top-dose-only effect; inactive means no such curve, though single readings can be large or run the other way; further: nearly all actives have a fitted effect of over 50% in size
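Fission yeast strain RE007, carrying one chromosomally integrated HIV-1 vpr copy, was seeded at OD 0.01 in PMG+AL medium with 23 nL pinned compound. After 24 h at 30 °C and 99% humidity, viability was read by BacTiter-Glo luminescence.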
TbPYK inhibitor – qHTS of Trypanosoma Brucei Inhibitors; pyruvate kinase (Trypanosoma brucei), Q57TT1; TbPYK enzyme, Kinase-Glo Plus ATP luminescence, 45 min; Potency, µM (top dose mostly 76.8 µM), for inactives: top-dose activity, negative = inhibition, most hits filed as inhibitors; 0.12% of 410,000 active; AID 624173, 2012; further: nearly all actives have a fitted effect of over 50% in size
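Screened from lowest to highest concentration, compounds were pinned into TbPYK/substrate mixtures, and ADP (130 uM final) was added. Plates sat at room temperature for 45 min prior to Kinase-Glo Plus detection by luminescence.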
Vaccinia Venus – qHTS for Stage-Specific Inhibitors of Vaccinia Orthopoxvirus: Venus Reporter Primary qHTS; Vaccinia virus Venus reporter expression, fluorescence; Potency, µM (titrated, usually from 36.5 µM), inactives show top-dose activity change, negative = inhibition, actives largely listed as inhibitors; 0.46% of 330,000 active; calls by dose curve; tested in A549 cells; further: nearly all actives have a fitted effect of over 30% in size
Numbers without * were called inactive; i = inactive; ? = inconclusive; nt = not tested or not shown; ! = a repeat was not active; [ ] = dose if it differs, or a comment. The list is not random: actives were taken first. Their share in the collection is about 1.3%. Unless noted, the call rests on the fitted dose curve; in most records, active means well fitted curve in the direction sought with a large enough effect; inconclusive means small, poorly fitted or top-dose-only effect, or another doubt; inactive means no such curve, though single readings can be large; an effect the other way counts as inactive or inconclusive. Unless noted, on the % scale 0 is the no-effect control and ±100 the full control effect; potency means the concentration at half of the fitted maximal effect.

SMILES	LmPK inh	AMA1 RON2 block	VACV mCherry inh	RE007 growth inh	TbPYK inhibitor	Vaccinia Venus
Cc1ncc2c(c1CNC(=O)c1ccc3c(c1)OCO3)CCN(C(=O)C1Cc3ccccc3O1)C2 (centres undefined)	nt	nt	-2.5%	nt	nt	13.2%
Nc1nc(N)c2cc(Sc3cccc(C(F)(F)F)c3)ccc2n1	nt	-10.0%	7.08µM*	1.6%	3.6%	5.01µM*
CC(C)C(=O)N1CCN(c2ccc(NC(=O)c3ccc([N+](=O)[O-])o3)cc2)CC1	4.0%	-0.6%	10µM*	-24.6%	-1.9%	11.2µM*
O=C1c2ccccc2-c2n[nH]c3cccc1c23	nt	-0.3%	11.2µM*!	-29.3%	-9.4%	-16.1%
Cn1cnc([N+](=O)[O-])c1Sc1nc(N)nc2c1ncn2C1CC(O)C(CO)O1 (centres undefined)	nt	6.3%	6.31µM*	2.6%	-0.1%	?
COc1ccc(N2CCN(Cc3cc4c(cc3Br)OCCO4)CC2)cc1	2.7%	12.6µM*	-7.1%	5.2%	-1.1%	-7.5%
Cc1ccc(C(=O)O/N=C(\N)c2ccccn2)c(C)c1	6.31µM*	20.5%	-14.9%	35.5µM*	?	-21.9%
Cc1ccc(N(Cc2cccs2)C(=O)c2ccccc2)cc1	nt	nt	0.5%	nt	1.8%	6.1%
CN=c1nc(-c2ccccc2)n(-c2ccccc2)s1	nt	-16.3%	-15.0%	-1.7%	7.94µM*	-25.5%
COc1ccc(N2C(=O)[C@@H]3C[C@H]2CN3Cc2ccc3nccnc3c2)cc1Cl	nt	nt	-17.0%	nt	nt	-10.5%
COc1ccc(CNC[C@@H](CCCCN(C)Cc2ccc(OC)cc2)N2C[C@H](c3ccccc3)N(CCc3ccc(Cl)c(Cl)c3)C(=O)C2=O)cc1	3.8%	-5.9%	?	33.5%	4.4%	22.4µM*
COc1ccccc1/C=N/NC(=O)c1cccc(OC(F)(F)C(F)F)c1	-5.1%	-0.4%	-18.3%	-8.6%	-0.4%	-2.2%
Cc1ccc(NC2=C(Cl)C(=O)c3ccccc3C2=O)cc1	-10.6%	-23.3%	-18.9%	-2.1%	-5.7%	-1.2%
CC[C@@]1(O)C(=O)OCc2c1cc1n(c2=O)Cc2cc3ccccc3nc2-1	3.1%	nt	?	nt	nt	?
O=c1c(-c2ccc(O)cc2)coc2cc(O)ccc12	nt	6.4%	?	7.4%[18.4 µM]	4.7%	0.631µM*!
O=c1c(N2CCOCC2)nsn1Cc1ccccc1	0.3%	17.8%	12.6µM*	-1.2%	-3.3%	?
CCOc1ccc(NC(=O)c2cnccn2)cc1	-27.3%	13.2%	nt	-24.4%	-0.9%	-15.9%
Cc1cnc(-n2ncc(C(=O)NCCN3CCOCC3)c2C2CC2)nc1-c1cccs1	nt	nt	-1.6%	nt	nt	-17.2%
COc1ccccc1C1CN(CC(=O)N2CCC(N3CCOCC3)CC2)Cc2ccccc2O1 (centres undefined)	nt	nt	-3.5%	nt	nt	-2.7%
O=C(CS(=O)(=O)c1ccc(F)cc1)Nc1nnc(-c2cccs2)o1	nt	19.8%	-1.3%	15.8%	-2.6%	-0.8%
Cc1ccc(C(=O)NCCc2nnc3n2CCN(C(=O)c2ccnc(Cl)c2)CC3)cc1	nt	nt	-0.5%	nt	nt	1.6%
COc1cc(/C=C/C(=O)O)ccc1O	nt	19.7%	2.6%	9.9%	-5.2%	?
CCOc1ccc(NC(=O)c2ccccn2)cc1	12.6µM*	11.3%	i	?	-12.2%	-5.4%
COC(=O)[C@]1(Cc2ccccc2)N[C@H](CN(C)C(=O)Nc2ccc(C(F)(F)F)cc2)[C@@H]2C(=O)N(Cc3ccccc3)C(=O)[C@@H]21	nt	0.0%	?	-2.6%	2.4%	10µM*
CCc1ccc(S(=O)(=O)/N=C2/C=C(Sc3ncn[nH]3)C(=O)c3ccccc32)cc1	?	10.7%	?	?	?	10µM*
SMILES	LmPK inh	AMA1 RON2 block	VACV mCherry inh	RE007 growth inh	TbPYK inhibitor	Vaccinia Venus
CC#CCN1c2ccccc2[C@]23C[C@@H](C(=O)OC)N(C(=O)c4cccs4)C2=NC(C(=O)OC)=C(C(=O)OC)[C@H]13	4.1%[11.5 µM]	nt	nt	nt	nt	nt
Cc1nnc(C)c2c(C)n(-c3ccc(Br)cc3)c(C)c12	5.9%	nt	nt	nt	nt	nt
c1ccc(-c2c(-c3ccccc3)n(Cc3ccco3)c3ncnc(NCCCn4ccnc4)c23)cc1	2.1%	?	?	23.4%	0.4%	12.6µM*
O=C(NN=Cc1cccc(O)c1O)c1ccccc1	nt	8.5%	10µM*	?	-26.0%	?
COc1ccccc1NC(=O)N1CCN(c2ccnc3cc(Cl)ccc23)CC1	-2.8%	-13.5%	?	?	3.4%	-20.2%
O=C(O)c1ccc(-n2nc(-c3ccccc3O)nc2-c2ccccc2O)cc1	nt	nt	nt	nt	-8.3%	nt
CCOc1ccc(C2N3CC4(C(C)C)CN2CC(C(C)C)(C3)C4=O)cc1OC (centres undefined)	nt	nt	-4.1%	nt	-0.2%	-7.6%
COc1cccc(CN2CCC(n3cc(C(=O)N4CCCCC4)nn3)CC2)c1OC	nt	nt	-3.0%	nt	nt	-15.2%
CC(NC(=O)c1ccco1)c1nnc2n1CCN(Cc1ccc(N(C)C)cc1)CC2 (centres undefined)	nt	nt	-11.9%	nt	nt	-6.1%
CC1(C)OC(=O)C2(Cc3ccc(Cl)cc3N3CCCCC32)C(=O)O1 (centres undefined)	nt	nt	-17.8%	nt	nt	-9.7%
CN(C)CCCNS(=O)(=O)c1ccc(NC2CCCCCC2)c([N+](=O)[O-])c1	-4.2%	-4.8%	8.91µM*	-6.0%	2.1%	-19.5%
COc1cccc(/C=C2/CCC(CN(C)C)C2=O)c1 (centres undefined)	nt	-18.4%	-2.8%	8.91µM*	-23.1%	-9.2%
Cc1ccc(NCc2n[nH]c(=S)n2-c2ccccc2)cc1	1.6%	-0.8%	-12.1%	5.6%	2.82µM*	-5.1%
COc1cc(/C=C2\CCC/C(=C\c3ccc(O)c(OC)c3)C2=O)ccc1O	2.8%	-7.8%	6.31µM*	32.2%	10.7%	?
Cc1onc(-c2ccccc2)c1C(=O)N[C@@H]1C(=O)N2[C@@H](C(=O)O)C(C)(C)S[C@@H]12	nt	nt	nt	nt	-9.6%	nt
CCn1c(-c2ccccc2F)nc2cc(NC(C)=O)cc(C(=O)N3CCCC3c3nccs3)c21 (centres undefined)	nt	nt	-10.3%	nt	nt	5.0%
